Assay results from the supplement of paper PMC6555819.

Legend:
Assay in all cases: PBM binding z-score (relative to random genomic background probes); higher = stronger binding; sequences stand for … in GC…GCGATTGACAGCGTAGAATGAAGG
[1] = tested on: FXR:RXRa (NR concentration 270 nM, RXRa partner concentration 90 nM)
Procedure, shortened: (§1)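 Binding z-scores take random background probes as their reference. They come from custom Agilent 4×180K protein-binding microarrays incubated 1 h with ligand-free nuclear receptor dimers, with antibodies against each partner (one per run) detecting binding. Scanned fluorescence was regression-normalized.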

[2] = tested on: LXRa:RXRa (NR concentration 270 nM, RXRa partner concentration 90 nM)
Procedure, shortened: as §1

[3] = tested on: LXRa homodimer (NR concentration 270 nM)
Procedure, shortened: as §1

[4] = tested on: LXRb:RXRa (NR concentration 270 nM, RXRa partner concentration 90 nM)
Procedure, shortened: as §1

[5] = tested on: LXRb homodimer (NR concentration 270 nM)
Procedure, shortened: as §1

[6] = tested on: PPARa:RXRa (NR concentration 270 nM, RXRa partner concentration 90 nM)
Procedure, shortened: as §1

[7] = tested on: PPARg:RXRa (NR concentration 180 nM, RXRa partner concentration 90 nM)
Procedure, shortened: as §1

[8] = tested on: PPARg:RXRa 270nM:90nM, anti-RXR (NR concentration 270 nM, RXRa partner concentration 90 nM)
Procedure, shortened: as §1

[9] = tested on: PPARg:RXRa 30nM:10nM, anti-RXR (NR concentration 30 nM, RXRa partner concentration 10 nM)
Procedure, shortened: as §1

[10] = tested on: PPARg:RXRa 90nM:30nM, anti-RXR (NR concentration 90 nM, RXRa partner concentration 30 nM)
Procedure, shortened: as §1

[11] = tested on: PPARg:RXRa DBDmut IVT, anti-RXR (DBD mutation: RXRa K156A/R161A, NR concentration 270 nM, RXRa partner concentration 90 nM)
Procedure, shortened: as §1

[12] = tested on: PPARg:RXRa IVT, anti-PPARg (NR concentration 270 nM, RXRa partner concentration 90 nM)
Procedure, shortened: as §1

[13] = tested on: PPARg DBDmut:RXRa IVT, anti-PPARg (DBD mutation: PPARg1 K132A/R137A, NR concentration 270 nM, RXRa partner concentration 90 nM)
Procedure, shortened: as §1

[14] = tested on: PPARg DBDmut IVT, anti-PPARg (DBD mutation: PPARg1 K132A/R137A, NR concentration 270 nM)
Procedure, shortened: as §1

[15] = tested on: PPARg homodimer (NR concentration 180 nM)
Procedure, shortened: as §1

[16] = tested on: PXR:RXRa (NR concentration 270 nM, RXRa partner concentration 90 nM)
Procedure, shortened: as §1

[17] = tested on: PXR homodimer (NR concentration 270 nM)
Procedure, shortened: as §1

[18] = tested on: RARa:RXR (NR concentration 270 nM, RXRa partner concentration 90 nM)
Procedure, shortened: as §1

[19] = tested on: RARa homodimer (NR concentration 270 nM)
Procedure, shortened: as §1

[20] = tested on: RARb:RXRa (NR concentration 270 nM, RXRa partner concentration 90 nM)
Procedure, shortened: as §1

Sequence	PBM binding z-score [1]	PBM binding z-score [2]	PBM binding z-score [3]	PBM binding z-score [4]	PBM binding z-score [5]	PBM binding z-score [6]	PBM binding z-score [7]	PBM binding z-score [8]	PBM binding z-score [9]	PBM binding z-score [10]	PBM binding z-score [11]	PBM binding z-score [12]	PBM binding z-score [13]	PBM binding z-score [14]	PBM binding z-score [15]	PBM binding z-score [16]	PBM binding z-score [17]	PBM binding z-score [18]	PBM binding z-score [19]	PBM binding z-score [20]
GCGACTGGGTCATCAGCAGGTTACCATAACTTAA	2.66	1.93	-0.34	2.04	-1.03	4.06	5.18	4.73	1.52	3.88	5.38	5.94	0.513	-0.691	1.31	2.22	-0.585	3.39	-0.469	3.23
GATACAGGGTCAAGGCCAGAGGACGCGTATTGAT	6.78	4.13	-0.101	3.54	-0.0333	5.49	6.03	5.55	2.01	4.12	2.29	3.97	0.837	0.968	2.75	3.68	0.296	4.56	1.16	4.44
TATACAGGGTCAAAGGCCAGAGTTCGAATGTCGA	7.08	6.38	3.94	4.81	2.5	6.15	8.48	7.27	5.54	7.17	2.55	4.54	1.63	2	3.99	5.44	2.54	6.63	1.14	4.53
TTTGCTAGGTCAACGATGGTCAGCTAATCTGCTA	3.71	4.07	1.84	2.07	-0.0738	3.59	3.4	3.77	1.38	2.86	4.45	5.11	0.599	0.434	0.874	1.46	-0.501	2.15	-0.298	4.13
TCTAGGAGGACACGAAAGGTCAGAGCTCGACATC	3.28	3.77	3.29	3.49	-0.113	3.91	1.98	3.19	2.99	2.51	2.31	2.52	0.115	-0.502	2.04	4.08	0.408	4.32	1.42	4.35
TCGAGTAGGTTACGGGCATTCAGAATGGCGTCGA	0.0323	0.894	-0.574	-0.0129	-1.41	1.33	1.14	1.54	0.893	1.06	3.6	3.2	-0.359	-0.95	-0.405	0.127	-0.967	0.109	-1.16	1.29
TAGCCTAGGTCATTGGGCCCGTATAGTACGCATC	4.15	3.59	0.962	2.9	0.67	3.84	2.27	2.57	0.517	1.74	1.78	3.02	0.545	-0.654	0.54	1.75	0.165	2	-0.326	3.74
GTACCAAGGTGAATAGGTCGTTGAAGAGTAGGCG	1.03	0.815	0.077	0.828	-0.492	2.34	1.56	2.06	0.379	1.17	1.8	2.92	0.0444	-0.34	1.08	1.12	0.219	1.79	0.784	1.94
CCTTTTAGTTGACCATAAGGGCAACCGAAGCTCG	0.795	0.621	0.344	0.707	1.3	0.649	0.247	0.669	0.0181	0.427	0.494	1.26	0.935	0.61	1.45	0.87	0.536	0.957	1.78	1.86
CCTCGGAGGACAACATGAGGTCAGAGCTGCCAGA	1.56	3.37	3.95	2.18	-0.278	2.38	0.717	0.534	-0.623	0.0899	0.44	0.437	-0.816	-1.02	1.69	2.8	0.437	2.67	0.194	3.04
ATATGTAGGTTCTCGGGTCATTCAGTTTGCGCAT	2.58	2.33	1.35	2.78	0.765	3.89	3.39	3.71	1.14	2.94	4.81	4.65	1.63	2.01	1.96	4.05	8.95	3.37	1.01	2.15
CAAACTAGGTCAAAGGTCAAAGTGGAGCCAACCA	7.94	7.01	5.57	6.96	3.14	7.45	13.9	11.2	12.3	13.7	8.72	9.15	3.29	1.05	7.6	7.01	2.04	8.86	5.25	5.8
CCTACTGGGCCAAAAAGGTCTTTGATGCCGATAA	-0.753	-0.556	-0.512	-0.343	-1.15	0.669	0.196	1.01	-0.425	0.203	3.45	2.65	-0.719	-0.578	-0.284	-0.31	-0.67	-0.184	-0.777	0.422
GCAGCCAGGTGAAACGCAGGTAACTCAGGGTGGC	-0.375	-0.533	-0.628	-0.952	-1.52	0.132	0.166	-0.353	-0.793	-0.229	1.32	1	-1.26	-1.53	-1.44	-0.698	-1.29	0.121	-2.03	0.362
CCTTACGGGTCACGAGGTTATAACACGACGAGCG	6.57	4.63	0.527	4.2	-0.0357	6.03	7.47	6.56	3.19	5.53	3.55	5.17	1.01	0.726	2.11	4.38	0.145	5.6	0.574	4.58
GGGACTGGGGCATCAGCAGGTTACCATAACTTAA	0.464	0.607	0.713	1.81	2.25	2.25	3.27	2.6	0.527	1.93	4.49	5.48	0.985	1.98	1.51	1.12	0.678	1.2	0.663	1.33
CCGATTGGGGCAAAGGTTACCATACTCAGTACGA	1.84	1.62	-0.0955	2.33	-0.878	4.89	8.96	8.43	7.85	8.46	2.91	4.24	0.329	0.0522	1.15	2.32	-0.232	3.81	-0.223	2.31
CAAACTAGGTCACAGCGGTCAAAGTCCGTGCGTA	5.25	5.23	5.2	4.06	0.739	5.65	8.85	7.4	5.13	7.02	8.22	8.97	2.1	1.7	2.78	3.32	1.36	3.58	1.2	4.58
TTACCAAGGTGAAAGGTCGTTGATGCACGCCTTG	3.49	3.43	0.252	2.79	-0.555	5.38	9.01	7.94	6.67	8.46	2.84	4.92	0.117	-0.276	1.41	3.96	0.351	5.27	0.055	3.04
GCTCGGAGGACAAGTTCAGAGCTTTGTCCGTAGA	0.263	0.115	-0.227	0.0203	-0.625	0.311	-0.94	-0.31	-1.15	-0.738	-0.557	-0.546	-1.36	-1.47	-0.526	0.977	0.281	0.489	-1.39	1.92
TATCGGAGGACACGAAGGTCAGAGCTTTCCAGAG	1.17	1.65	1.08	1.14	-0.0992	1.88	0.951	1.18	0.288	0.613	0.135	1.54	-0.485	-0.6	1.67	1.9	1.2	2.05	0.593	3.22
ATACCAAGGTGATCGTGACGTCGTTGATACTAAC	0.364	0.342	0.147	0.547	-0.176	0.36	0.582	0.302	-0.0759	0.172	0.791	1.2	0.681	0.866	0.477	0.0619	0.0409	0.447	0.899	0.752
CCTACTGGGCCAAAAAGGTGATTGATGCCGATAA	-0.195	-0.147	-0.405	-0.234	-0.963	0.761	0.56	0.945	-0.119	0.309	2.58	2.98	-0.0281	-0.242	0.459	-0.0996	-0.324	-0.0994	-0.0492	0.271
CCTACTGGGACAAAGGTCATTGATTCCAATGCTC	5.11	5.21	4.66	4.9	1.5	6.27	11.8	10.3	12.2	11.7	5.4	7.14	1.81	1.06	4.59	5.27	2.24	6.06	2	4.45
TTACCAAGGTGATCTGAGGTCGTTGATCCAACTC	1.9	3.07	0.554	1.78	-0.164	1.78	0.169	0.846	0.216	0.651	0.904	1.97	0.232	-0.0515	1.46	5.06	1.41	2.02	0.209	1.55
TCTATTAGGTGAAGGGCAACCGACGAGTCCGTTT	0.937	1.07	0.449	0.669	0.667	2.44	4	5.18	4.86	5.44	5.49	4.75	1.19	0.901	1.58	0.47	0.805	0.687	0.733	2
GGAACGAGGGCTAAGTTGATAGCATCTGTCGACG	-0.545	-0.626	-0.392	-0.796	-0.848	0.746	1.37	2.81	1.41	2.31	0.209	0.114	0.146	-0.476	-0.2	-0.47	-0.382	-0.0692	-0.234	0.086
TAGCCTAGGTCATTGGGTCAGTATAGTACGCATC	4.85	4.31	1.59	3.21	0.907	4.58	5.28	5.07	1.89	3.99	4.09	4.95	0.491	0.952	3.71	2.99	0.622	3.67	0.571	4.06
ACTATTAGTGGAGACGAGGGCAACCGATAGGTTG	0.0192	-0.21	-0.488	-0.347	-0.31	-0.00529	0.674	0.335	-0.0792	0.232	-0.144	0.852	0.383	0.735	-0.247	0.218	0.0964	0.0871	0.227	0.779
